Assay results from PubChem BioAssay AID489043 (National Center for Advancing Translational Sciences (NCATS), 2010).
Inconclusive results are not listed. Active and inactive are the calls of the source. The call rests on the fitted dose curve; in most records, active means well fitted activation curve with a large enough effect; inconclusive means small, poorly fitted or top-dose-only effect; inactive means flat fitted curve, though single readings scatter.

These molecules were tested against Relaxin receptor 2 (Homo sapiens) (UniProt Q8WXD0) (assay: qHTS Assay for Agonists of the Relaxin Receptor RXFP1: RXFP2 Hit Validation). Conditions: HEK293 RXFP2 cAMP TR-FRET, 30 min; series mostly up to 115 µM; activation: at the top concentration.
Description: NIH Chemical Genomics Center [NCGC] NIH Molecular Libraries Probe Production Centers Network [MLPCN] MLPCN Grant: R03 MH085705-01A1 Assay Submitter (PI): Alexander Agoulnik NCGC Assay Overview: The relaxin hormone is involved in the variety of biological functions in normal tissues and diseases. The role of relaxin is well-established in female reproduction and parturition, mammary gland and endometrial development, maintenance of myometrial quiescence during pregnancy. Relaxin signaling through its G protein-coupled receptor (GPCR) RXFP1 results in ECM remodeling through regulation of collagen deposition, cell invasiveness, proliferation and overall tissue homeostasis. […] Recombinant human relaxin (rhRlx) is currently being tested in clinical trials as a protective agent in congestive heart failure, in treating severe preeclampsia, and as an anti-fibrotic agent in systemic sclerosis. Upon relaxin binding RXFP1 activation leads to the activation of adenylate cyclase (AC) via Gs. cAMP will activate PKA, which phosphorylates many signaling proteins. Thus, detection of cAMP increase is an easy and reliable indication of relaxin receptor activation. To screen for agonists of the relaxin receptor, a HEK293T cell line stably transfected with RXFP1 was used. RXFP1 activation was assayed by changes in cAMP levels as detected with a time-resolved fluorescence energy transfer (TR-FRET) cAMP detection kit. This assay measures activation of a cell expressing RXFP2, another GPCR targeted by relaxin, to determine the selectivity of compounds for RXFP1.
NCGC Assay Protocol Summary: This is a cell-based assay for cAMP second messenger response to screen for agonists of the RXFP2 receptor. The assay was conducted in the presence of a PDE4 inhibitor (Ro 20174). The cells were lysed and the cAMP levels were measured with a TR-FRET cAMP kit. Presence of cAMP in the cell lysate disrupts binding between the cryptate-labeled anti-cAMP and d2-labeled cAMP pair, leading to a decrease in the TR-FRET signal. Data were normalized to the controls for basal activity (buffer only) and 100% activity (29 nM porcine relaxin). The EC50 values were determined from concentration-response data modeled with the standard Hill equation 1536-well assay protocol for the HEK293 RXFP2 cAMP assay: (1) Add 3 ul HEK293 RXFP2 cell culture. 2000 cells/well in DMEM/F12, 10% FBS, 1x Pen/Strep (dispensed offline with MultiDrop Combi). (2) Incubate 16-24 hr at 37C, 5% CO2. (3) Add 1 ul 400uM Ro20174 in DPBS, 0.05% BSA, 0.005% Tween 20. (3) Add 23 nl compounds in DMSO solution. Final concentration was 0.5 - 58 uM. (4) Incubate 30 min at 37C, 5% CO2. (5) Add 1 ul cAMP-d2 in lysis buffer (HTRF cAMP HiRange kit, CisBio). (6) Add 1 ul anti-cAMP antibody-cryptate in lysis buffer (HTRF cAMP HiRange kit, CisBio). (7) Incubate 30 min at room temperature. […] Keywords: relaxin, RXFP1, RXFP2, G-protein coupled receptor, cAMP, agonist, high throughput screening, MLSMR, MLSCN, NIH Roadmap, qHTS and NCGC
Further: nearly all actives have a fitted effect of over 65% in size.
Potency means the concentration at half of the fitted maximal effect.

Chain of Relaxin receptor 2 (Homo sapiens) (Q8WXD0 whole entry, looked up): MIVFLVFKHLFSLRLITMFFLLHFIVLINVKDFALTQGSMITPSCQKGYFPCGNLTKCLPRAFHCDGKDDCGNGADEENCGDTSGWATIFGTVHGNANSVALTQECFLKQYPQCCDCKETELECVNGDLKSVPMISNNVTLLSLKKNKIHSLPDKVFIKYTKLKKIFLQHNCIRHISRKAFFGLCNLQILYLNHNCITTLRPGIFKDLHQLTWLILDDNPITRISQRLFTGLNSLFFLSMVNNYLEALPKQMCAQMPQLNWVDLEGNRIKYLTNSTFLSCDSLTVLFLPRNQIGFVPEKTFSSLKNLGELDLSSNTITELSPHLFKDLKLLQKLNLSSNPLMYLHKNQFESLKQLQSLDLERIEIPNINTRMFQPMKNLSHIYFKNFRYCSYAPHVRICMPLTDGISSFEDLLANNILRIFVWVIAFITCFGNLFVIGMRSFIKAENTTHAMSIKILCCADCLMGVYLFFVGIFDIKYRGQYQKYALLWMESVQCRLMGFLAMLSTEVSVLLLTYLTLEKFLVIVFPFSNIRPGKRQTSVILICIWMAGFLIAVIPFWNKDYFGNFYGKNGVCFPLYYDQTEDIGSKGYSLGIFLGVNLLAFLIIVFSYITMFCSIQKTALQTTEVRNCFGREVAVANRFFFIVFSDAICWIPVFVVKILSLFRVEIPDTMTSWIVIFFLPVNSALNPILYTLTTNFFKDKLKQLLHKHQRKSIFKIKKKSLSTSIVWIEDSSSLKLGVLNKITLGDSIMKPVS

Structure (SMILES)	Potency	activation
O=S(=O)(c1cccc(-c2cn3cccnc3n2)c1)N1CCOCC1	34.6 µM (active)	–
Cc1ccc(-c2ccc3nnc(SCC(=O)NCC4CCCO4)n3n2)cc1 (stereo not given)	–	-9.14% (inactive)
COc1ccc(/C=C2/SC(=O)N(CCC(=O)Nc3ccc(C)cc3)C2=O)cc1OC	–	-63.1% (inactive)
O=C(Oc1ccccc1)Oc1ccc2c(c1)oc(=O)c1ccccc12	19.4 µM (active)	–
Cc1cc(NC(=O)c2ccccc2F)nc2c1c(=O)oc1ccccc12	15.4 µM (active)	–
CC1CCCCN1C(=O)c1ccccc1NC(=O)c1ccco1 (stereo not given)	–	3.11% [at 125 µM] (inactive)
COc1ccc(C(=O)Nc2ccc(Cl)cc2C(=O)NCc2ccco2)cc1	42.1 µM (active)	–
Nc1c(Cl)cc(-c2[nH]c3cc(C(=O)NCCO)ccc3c(=O)c2O)cc1Cl	34.6 µM (active)	–
O=C(Nc1ccccc1C(=O)NCCc1ccc(O)cc1)c1ccco1	–	3.59% [at 125 µM] (inactive)
COc1ccc(NC(=O)CCCc2nnc3n(C)c(=O)c4sccc4n23)cc1	34.6 µM (active)	–
C=C[C@@]1(C)CC(=O)[C@]2(O)[C@@]3(C)[C@@H](O)CCC(C)(C)[C@@H]3[C@H](O)[C@H](OC(C)=O)[C@@]2(C)O1	0.0488 µM (active)	–
CC1(C)Cc2c(sc3c2c2ncnn2c2nnc(SCC(=O)NCc4ccco4)n32)CO1	7.76 µM (active)	–
Cc1cc(Br)c2nc3c(c(C(=O)O)c2c1)CCCCC3	1.94 µM (active)	–
CCc1cc2c(=O)nc3n(c2s1)Cc1ccccc1/C3=C(/O)c1cccc([N+](=O)[O-])c1	6.16 µM (active)	–
Cc1ccc(C(=O)Nc2ccccc2C(=O)NCc2ccco2)cc1	–	0.29% [at 125 µM] (inactive)
Nc1c(S(=O)(=O)O)cc(NC(=O)c2ccccc2)c2c1C(=O)c1ccccc1C2=O	–	-16.6% (inactive)
CN(CC(=O)Nc1ccccc1Cl)C(=O)COC(=O)Cc1c(F)cccc1Cl	–	0.312% [at 44.7 µM] (inactive)
CC1(C)Cc2nc3sc4c(SCC(=O)NC(c5ccccc5)c5ccccc5)ncnc4c3cc2CO1	6.15 µM (active)	–
CCc1nn(CC(=O)NCCCN2CCOCC2)c(=O)c2cc3sccc3n12	–	22.1% (inactive)
CCN1CCN(C(=O)CCc2nnc3ccc(N4CCC5(CC4)OCCO5)nn23)CC1	38.9 µM (active)	–

Structure (SMILES)	Potency	activation
COC(=O)c1nc2ccc(N3CCOCC3)cc2c(C)c1C(=O)OC	38.9 µM (active)	–
Cc1ccc(NC(=O)CCc2nnc3ccc(N4CCN(C)CC4)nn23)cc1F	38.9 µM (active)	–
CN(C)c1ccc2nc3c(=O)[nH]c(=O)nc-3n(CC(O)C(O)C(O)CO)c2c1 (stereo not given)	–	15.5% (inactive)
CCNc1nc(NCC)nc(N(C)/N=C/c2ccco2)n1	–	7.92% (inactive)
Cn1c(=O)c2sccc2n2c(CCCC(=O)NCc3ccco3)nnc12	34.6 µM (active)	–
CC(=O)c1sc(NC(=O)C(C)C)nc1C	15.4 µM (active)	–
Cc1cccc(C(=O)Nc2ccccc2C(=O)NCc2ccco2)c1	–	13% [at 125 µM] (inactive)
O=C(Nc1ccccc1C(=O)NCc1ccco1)c1ccco1	–	13% [at 125 µM] (inactive)
Cc1ccc2cc(CN(C(=O)c3cccs3)c3ccccc3)c(=O)[nH]c2c1	–	5.18% (inactive)
CN1CCN(C(=O)CCc2nnc3ccc(N4CCC5(CC4)OCCO5)nn23)CC1	–	25.3% (inactive)
NC(=O)c1ccccc1NC(=O)CC12CC3CC(CC(C3)C1)C2	–	-2.23% [at 125 µM] (inactive)
CCCC(=O)Nc1ncnc2c1ncn2[C@@H]1O[C@@H]2COP(=O)(O)O[C@H]2[C@H]1OC(=O)CCC	1.38 µM (active)	–
S=c1nc[nH]c2c1[nH]c1ccccc12	6.9 µM (active)	–
CCN(CC)S(=O)(=O)c1ccc(C(=O)NCCN2C(=O)S/C(=C\c3cccnc3)C2=O)cc1	13.8 µM (active)	–
Cc1ccc(CN(C)C(=O)c2ccc3c(c2)NC(=O)CS3)o1	–	-25.2% (inactive)
COCCNC(=O)NC(=O)COC(=O)C12CC3CC(CC(NC(C)=O)(C3)C1)C2	–	4.39% [at 44.7 µM] (inactive)
Cc1cc2nc3ccc(=[N+](C)C)cc-3sc2cc1N	–	-5.65% (inactive)
O=C(O)c1cc(-c2ccc(Br)s2)nc2ccccc12	3.46 µM (active)	–
Brc1ccc2ncnc(NCc3cccnc3)c2c1	43.6 µM (active)	–
Cc1cc(C)c(C(=O)CSc2n[nH]c(=O)n2C2CC2)cc1C	–	-0.257% (inactive)
